The text below walks through data of PubChem BioAssay.

Each structure is given as a SMILES string. Activity calls are given as the source filed them.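 Rule for the calls, unless noted: active = visually confirmed hit in the image check and inhibition above 20%; inconclusive = visually confirmed hit but inhibition not above 20%; inactive = no visual hit in the image check.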

Test [1] can be described thus: inhibitors of TNFa-induced NFkB p65 translocation, primary screen, imaging, HUVEC, MLSMR starter and 10KST1 sets (AID 438;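 active = inhibition above 20% together with a positive visual image hit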;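 note: compound added about 3h40 before a 20 min TNFalpha stimulation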;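 for inhibition: signal is the nuclear over cytoplasmic p65 intensity ratio per well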). The settings on record: HUVEC TNFa-induced p65 nuclear translocation; cell count: measured here: nuclei count (cytotoxicity indicator), at 2.08 µM; inhibition: at 2 µM, stronger effect = higher value, 0% TNFa-plus-vehicle, 100% no-TNFa wells.
Test [2] can be described thus: inhibitors of mutant huntingtin aggregation, primary screen, imaging, exon1htt(103Q)mCFP cells, high-content imaging (AID 483;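 active = visual image review flags a hit and inhibition of aggregation exceeds 20%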;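 note: compound exposure lasted 3 days before fixation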;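 for nuclei count: percent of the per-plate median nuclei count of sample wells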). To be noted: exon1htt(103Q)mCFP cell line, aggregate imaging, at 2 µM; inhibition of aggregation: stronger effect = higher value; nuclei count: measured here: cell count, toxicity.
Test [3] is described as follows: inhibitors of E-selectin induction by TNFa, primary screen, imaging, HUVEC, immunofluorescence, MLSMR starter and 10KST1 sets (AID 487).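 For inhibition: signal is fraction of cell area covered by stained E-selectin grains.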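 For nuclei count: 100% = median nuclei count of all wells on the same plate.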 To be noted: HUVEC TNFalpha-induced E-selectin immunofluorescence imaging, at 2 µM; inhibition: stronger effect = higher value; nuclei count: measured here: cell number, toxicity.
Test [4] has as its target Voltage-gated potassium channel subunit beta-2 (Rattus norvegicus) (UniProt P62483). Nature of the test: KvBeta enzyme negative modulators, primary screen, biochemical, NADPH fluorescence (AID 622;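 active = fluorescence slope higher than the sample average by over 3 SD, cut at about -0.22 in these data, passing the limit was not always enough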;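 note: slope of raw intensity against log time taken from 70 to 1610 s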). The settings on record: recombinant KvBeta, 4-cyanobenzaldehyde reduction, at 10 µM, stronger effect = higher value.
Test [5] shares this target. In words: KvBeta positive modulators, primary screen, biochemical, NADPH fluorescence (AID 623;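 active = NADPH fluorescence slope more negative than the mean of all samples by about 3 SD, 99.7% confidence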;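 note: fluorescence intensity change per second fitted from 20 to 320 s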). To be noted: Recombinant KvBeta, NADPH fluorescence decrease slope, 10 min; at 10 µM; stronger effect = lower value.
For test [6], the target named is Alpha-2C adrenergic receptor (Homo sapiens) (UniProt P18825). In words: modulators of alpha2C/GIRK thallium flux, primary screen, cell-based, HEK293 alpha2C/GIRK1/2 (AID 624;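 active = fluorescence slope after compound addition differing from the mean of all screened samples at 99.7% confidence, in either direction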;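 note: slope of fluorescence ratio to pre-addition baseline per second over 15 to 24 s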). The settings on record: thallium flux BTC fluorescence, at 10 µM, actives lie on both sides.
A short description of test [7]: inhibitors of Sendai virus-induced IRF3 signaling, primary screen, TLR/RLR signaling modifier project, cell-based, Sendai virus stimulus, luciferase, 10K MLSCN set (AID 602276;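 active = inhibition at or above 50% at 10 µM; inactive = inhibition below 50%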;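 note: firefly luciferase from ISG56 promoter only with Renilla not read in this screen; 0% = Sendai virus plus DMSO and 100% = medium plus DMSO without virus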). To be noted: HEK293 RL24 IRF3 luciferase reporter, at 10 µM, stronger effect = higher value.
Test [8] in a line: inhibitors of poly I:C-induced TLR3 signaling, primary screen, cell-based, poly I:C stimulus, luciferase, 10K MLSCN set (AID 602277;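 active = inhibition of the reporter signal at or above 50%; inactive = inhibition below 50%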). The settings on record: HEK293-TLR3 RL24 IRF3 luciferase reporter, at 10 µM, stronger effect = higher value. (In a reporter assay the amount or activity of a reporter protein is the signal.)

Chain of Alpha-2C adrenergic receptor (Homo sapiens) (P18825 whole entry, looked up): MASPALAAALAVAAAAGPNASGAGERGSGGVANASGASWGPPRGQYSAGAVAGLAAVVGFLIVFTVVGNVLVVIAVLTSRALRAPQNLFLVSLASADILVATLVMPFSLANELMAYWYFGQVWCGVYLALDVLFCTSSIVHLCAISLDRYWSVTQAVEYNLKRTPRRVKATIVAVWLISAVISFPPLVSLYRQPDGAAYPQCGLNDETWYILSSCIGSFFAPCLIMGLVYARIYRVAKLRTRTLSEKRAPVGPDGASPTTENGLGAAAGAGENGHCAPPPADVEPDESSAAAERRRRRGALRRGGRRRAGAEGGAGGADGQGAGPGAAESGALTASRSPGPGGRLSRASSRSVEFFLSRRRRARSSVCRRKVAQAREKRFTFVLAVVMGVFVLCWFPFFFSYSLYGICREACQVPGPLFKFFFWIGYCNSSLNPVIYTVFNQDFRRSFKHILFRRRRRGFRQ
Chain of Voltage-gated potassium channel subunit beta-2 (Rattus norvegicus) (P62483 whole entry, looked up): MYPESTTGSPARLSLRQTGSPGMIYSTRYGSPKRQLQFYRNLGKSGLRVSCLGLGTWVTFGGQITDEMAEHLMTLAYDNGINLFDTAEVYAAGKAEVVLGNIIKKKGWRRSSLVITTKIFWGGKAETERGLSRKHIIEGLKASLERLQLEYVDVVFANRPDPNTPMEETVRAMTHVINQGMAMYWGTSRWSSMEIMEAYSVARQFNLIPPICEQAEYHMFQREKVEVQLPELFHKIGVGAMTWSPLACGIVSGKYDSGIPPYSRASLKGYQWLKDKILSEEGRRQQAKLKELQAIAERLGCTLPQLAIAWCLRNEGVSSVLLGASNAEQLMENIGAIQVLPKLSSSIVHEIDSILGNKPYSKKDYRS

As usually defined, the inhibition is the change of the read-out against control, counted positive when it falls. Consider `CCCS(=O)(=O)N1CCC(C(=O)NCCN2CCCC2)CC1`, for which, in test [1], the cell count was 201. Also, the inhibition in test [1] was -6.8% (inactive); in test [3], 30.3% (inactive); in test [7], 13.8% (inactive); in test [8] it was 19.2% (inactive). For the same compound, in test [2], the inhibition of aggregation was 12.3% (inactive). Further, the nuclei count in test [2] turned out to be 104%; in test [3] it was 70.1%. For the same compound, in test [4], the fluorescence slope was -0.405 (inactive). Also, the NADPH fluorescence slope in test [5] was -3.3e-05 (inactive). Also, the slope in test [6] is 0.00665 (inactive).
On to `CC1CCc2nn(CC(=O)NCc3ccc4c(c3)OCO4)cc2C1` (centres undefined), for which the cell count in test [1] was 673. Also, the inhibition in test [1] was -6.1% (inactive); in test [3], -80.8% (inactive); in test [7], 7.66% (inactive); in test [8] it was 18% (inactive). For the same compound, the inhibition of aggregation in test [2] is 1.1% (inactive). Moreover, the nuclei count came out at 103% in test [2] and 124% in test [3]. The fluorescence slope in test [4] was -0.506 (inactive). The NADPH fluorescence slope in test [5] was -2.4e-05 (inactive). Moreover, the slope in test [6] is 0.00628 (inactive).
`C=CCn1c(=O)n(CCOC)c(=O)c2sc3ccccc3c21`: in test [1], the cell count is 733. The inhibition was -3.4% (inactive) in test [1], -34% (inactive) in test [3], -6.44% (inactive) in test [7] and 51% (active) in test [8]. Besides, the inhibition of aggregation in test [2] was -12% (inactive). The nuclei count in test [2] was found to be 87.6%; in test [3], 102%. The fluorescence slope in test [4] is -0.566 (inactive). For the same compound, in test [5], the NADPH fluorescence slope was -3.7e-05 (inactive). Moreover, the slope in test [6] is 0.00805 (inactive).
Regarding `Cc1ccc(NC(=O)c2ccco2)c(NC(=O)c2cccs2)c1`, the cell count in test [1] came out at 684. Also, the inhibition in test [1] was 4.8% (inactive); in test [3], -119% (inactive); in test [7], 14.6% (inactive); in test [8] it was 16.5% (inactive). Further, the inhibition of aggregation in test [2] is 9.4% (inactive). The results for the nuclei count in test [2] and in test [3] were 103% and 111%, respectively. Also, the fluorescence slope in test [4] is -0.375 (inactive). Moreover, in test [5], the NADPH fluorescence slope is 2e-06 (inactive). Also, in test [6], the slope is 0.00493 (inactive).
With `O=C(CSc1n[nH]c(-c2cccs2)n1)N1CCN(S(=O)(=O)c2ccccc2)CC1`, the cell count in test [1] came to 785. The inhibition in test [1] is 13.3% (inactive); in test [3], -77% (inactive); in test [7], 17% (inactive); in test [8], 28.7% (inactive). Moreover, the inhibition of aggregation in test [2] was 4.1% (inactive). Besides, the nuclei count in test [2] came to 104%; in test [3], 140%. The fluorescence slope in test [4] was -0.639 (inactive). Further, the NADPH fluorescence slope in test [5] is 3e-05 (inactive). In addition, the slope in test [6] was 0.0053 (inactive).
Turning to `O=C(Nc1ccc2c(c1)OCO2)OCc1ccccc1`, the cell count in test [1] was found to be 449. In addition, the inhibition in test [1] was 1.6% (inactive); in test [3] it was 8.4% (inactive); in test [7] it was -47.7% (inactive); in test [8], -107% (inactive). Besides, the inhibition of aggregation in test [2] is -6% (inactive). The nuclei count in test [2] and in test [3] was 101% throughout. For the same compound, the fluorescence slope in test [4] is -0.439 (inactive). In addition, the NADPH fluorescence slope in test [5] is -5.5e-05 (inactive). The slope in test [6] is 0.0049 (inactive).
Regarding `Cc1cccc(NC(=O)CCN2CCN(C/C=C/c3ccccc3)CC2)c1`, the cell count in test [1] stood at 727. Also, the inhibition is 4.3% (inactive) in test [1], 15.3% (inactive) in test [3], 13.8% (inactive) in test [7] and 6.07% (inactive) in test [8]. Moreover, the inhibition of aggregation in test [2] is 4.2% (inactive). The nuclei count stood at 98.6% in test [2] and 104% in test [3]. The fluorescence slope in test [4] is -0.511 (inactive). The NADPH fluorescence slope in test [5] was -2.6e-05 (inactive). Besides, in test [6], the slope is 0.00628 (inactive).
Turning to `CCOC(=O)N1CCN(c2c(NCCN(C)Cc3ccccc3)c(=O)c2=O)CC1`, in test [1], the cell count amounted to 578. Besides, the inhibition in test [1] was -2% (inactive); in test [3], -62.3% (inactive); in test [7], 1.64% (inactive); in test [8], 6.95% (inactive). For the same compound, in test [2], the inhibition of aggregation was 9.3% (inactive). Besides, the nuclei count in test [2] came to 105%; in test [3], 124%. Further, the fluorescence slope in test [4] is -0.492 (inactive). In addition, the NADPH fluorescence slope in test [5] was -1.8e-05 (inactive). In addition, the slope in test [6] is 0.00728 (inactive).
With `COC(=O)c1ccc(CSc2nc3c(cnn3-c3ccc(F)cc3)c(=O)[nH]2)o1`, the cell count in test [1] was 653. Moreover, the inhibition in test [1] is -12.7% (inactive); in test [3] it was -44.8% (inactive); in test [7], -5.97% (inactive); in test [8], 18.8% (inactive). In addition, in test [2], the inhibition of aggregation was -1.4% (inactive). The results for the nuclei count in test [2] and in test [3] were 106% and 113%, respectively. In addition, the fluorescence slope in test [4] is -0.545 (inactive). For the same compound, the NADPH fluorescence slope in test [5] is 5.2e-05 (inactive). For the same compound, the slope in test [6] is 0.00536 (inactive).
In the case of `Cc1onc(-c2c(Cl)cccc2Cl)c1C(N)=O`, in test [1], the cell count was determined as 406. In addition, the inhibition is 6.3% (inactive) in test [1], -52% (inactive) in test [3], -11.6% (inactive) in test [7] and 7.29% (inactive) in test [8]. In addition, the inhibition of aggregation in test [2] is -2.8% (inactive). The nuclei count in test [2] was 98.3%; in test [3], 98.7%. Moreover, the fluorescence slope in test [4] is -0.5 (inactive). For the same compound, in test [5], the NADPH fluorescence slope is 2.7e-05 (inactive). For the same compound, the slope in test [6] is 0.00603 (inactive).
With `O=C(c1cc(-c2cccc(O)c2)on1)N1CCN(C(c2ccccc2)c2ccccc2)CC1`, the cell count in test [1] stood at 787. In addition, the inhibition was 3.2% (inactive) in test [1], -70.7% (inactive) in test [3], 11% (inactive) in test [7] and 25.8% (inactive) in test [8]. In addition, in test [2], the inhibition of aggregation is -5.2% (inactive). Also, the nuclei count in test [2] came out at 96.8%; in test [3], 116%. In addition, in test [4], the fluorescence slope was -0.601 (inactive). The NADPH fluorescence slope in test [5] was -3.2e-05 (inactive). For the same compound, the slope in test [6] is 0.00689 (inactive).
Consider `CC(OC(=O)C1CC=CCC1C(N)=O)C(Cl)=C(Cl)Cl` (centres undefined), for which the cell count in test [1] was determined as 326. For the same compound, the inhibition in test [1] was 1.3% (inactive); in test [3], -94.9% (inactive); in test [7], -2.75% (inactive); in test [8] it was 6.78% (inactive). In addition, in test [2], the inhibition of aggregation was -6% (inactive). For the same compound, the nuclei count in test [2] stood at 108%; in test [3], 132%. Besides, the fluorescence slope in test [4] is -0.506 (inactive). Moreover, the NADPH fluorescence slope in test [5] was -1.1e-05 (inactive). The slope in test [6] is 0.00744 (inactive).
For the compound `COc1ccc(C(c2nnnn2C2CCCC2)N2CCC(C)CC2)c(OC)c1` (centres undefined), the cell count in test [1] stood at 584. In addition, the inhibition in test [1] was -7.1% (inactive); in test [3], -5.7% (inactive); in test [7], 2.52% (inactive); in test [8] it was 3.27% (inactive). For the same compound, the inhibition of aggregation in test [2] is -6.5% (inactive). Moreover, the results for the nuclei count in test [2] and in test [3] were 102% and 109%, respectively. Also, the fluorescence slope in test [4] is -0.571 (inactive). Besides, in test [5], the NADPH fluorescence slope is 1.2e-05 (inactive). In test [6], the slope is 0.005 (inactive).
In the case of `COc1cc2c3c(c1)/C(=C1/SC(NC(C)=O)=NC1=O)C(=O)N3C(C)(C)C=C2C`, in test [1], the cell count is 381. The inhibition in test [1] is -2% (inactive); in test [3] it was -35.9% (inactive); in test [7] it was 18% (inactive); in test [8] it was 16.3% (inactive). In test [2], the inhibition of aggregation is 7.7% (inactive). Moreover, the nuclei count in test [2] was 91.9%; in test [3], 91%. Further, the fluorescence slope in test [4] is -0.467 (inactive). For the same compound, in test [5], the NADPH fluorescence slope was -2e-05 (inactive). Besides, the slope in test [6] is 0.00288 (inactive).
